Shown are actives, neighbours in structure and some others; about 19% of the full set was active somewhere.
TDP1 cell noCPT = qHTS for Inhibitors of human tyrosyl-DNA phosphodiesterase 1 (TDP1): qHTS in cells in absence of CPT. 15% of 420,000 active. Potency, µM (doses to about 46.2 µM), inactives show top-dose activity change, negative = growth inhibition, usual class: inhibitors. DT40 Tdp1-/- hTDP1 cells, no CPT, ATP luminescence, 48 h; note: nearly all actives have a fitted effect of over 55% in size
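Cells were dispensed at 400 per well, compounds added by pin tool, plates incubated ≥48 hr at 37 °C, then CellTiter-Glo added for 30 min at room temperature before luminescence reading. Line: DT40 Tdp1-/- complemented with hTDP1; camptothecin omitted.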
HT1080 IDH1KD tx = HT-1080 IDH1 knockdown cell toxicity (counter line) | HT-1080 IDH1 knockdown viability, ATP luminescence, 48 h | Potency, µM (top dose mostly 46.1 µM), inactives show at the top dose activity, negative = toxicity, usual class: cytotoxic | 2% of 360,000 active | AID 686971;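 note: 0% = DMSO wells and -100% = cell-free medium wells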
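Cytotoxicity counter-line: IDH1KD HT-1080, 48 h, CellTiter-Glo. Curves classed by r2, magnitude and activity.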
HT1080NT lethal = kills 2HG-producing HT-1080-NT fibrosarcoma cells. Potency, µM (highest dose often 46.1 µM), inactives show at the top dose activity, negative = less viability, hits mostly cytotoxic. HT-1080-NT fibrosarcoma viability, CellTiter-Glo ATP luminescence, 48 h. 1.6% of 360,000 active;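 note: NT is the 2HG producing partner of a matched IDH1 knockdown line; 0% = DMSO-treated cells and -100% = media-only wells without cells; nearly all actives have a fitted effect of over 55% in size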
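Viability of the 2HG-overproducing fibrosarcoma line after 48 hours of compound exposure at 37 degrees C was determined by luminescence with CellTiter-Glo, and concentration-effect curves were then fitted and categorized.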
TDP1 cell CPT = growth inhibition of DT40 Tdp1-/-;hTDP1 cells with camptothecin (screen for TDP1 inhibitors); chicken DT40 Tdp1-/-;hTDP1 cells + 20 nM CPT, ATP luminescence, 48 h; Potency, µM (series often up to 46.2 µM), without a hit: at the top dose activity change, negative = growth inhibition, most hits filed as inhibitors; 12% of 420,000 active; note: nearly all actives have a fitted effect of over 55% in size
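Cell growth measured by CellTiter-Glo luminescence after a minimum 48 h, 37 C compound exposure with 20 nM CPT in Tdp1-knockout DT40 cells stably expressing hTDP1, seeded 400/well; qHTS titration format.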
KB-3-1 tox = kills parental KB-3-1 adenocarcinoma cells | Potency, µM (top dose mostly 46.1 µM), hits mostly cytotoxic | 1.4% of 400,000 active | KB-3-1 viability, CellTiter-Glo ATP luminescence, 72 h | AID 1347075; note: nearly all actives have a fitted effect of over 60% in size
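Here the drug-naive KB-3-1 line serves as comparator for MDR sub-line selectivity; cells received compound titrations, 72 h at 37 °C, then CellTiter-Glo readout.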
KB-V1 cytotox = kills drug-selected multidrug resistant KB-V1 cells. AID 1347076. KB-V1 MDR cells viability, CellTiter-Glo, 72 h. 3.4% of 400,000 active. Potency, µM (doses to about 46.1 µM), most hits filed as cytotoxic; note: nearly all actives have a fitted effect of over 60% in size
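Potencies derive from concentration-effect curves fitted to normalized luminescence (CellTiter-Glo) of KB-V1 cells treated for 72 h at 37 degrees C in phenol-red-free DMEM containing 10% FBS.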
* hit, by the source's call; i = inactive; u = inconclusive; x = not tested or not shown; [ ] = another dose, or the depositor's remark. Calls come from the whole dose curve; as a rule, active = well fitted curve in the direction sought with a large enough effect; inconclusive = small, poorly fitted or top-dose-only effect, or another doubt; inactive = no such curve, though single readings can be large; an effect the other way counts as inactive or inconclusive. Unless noted, % is set by controls: 0 for no effect and ±100 for the full control effect; potency is the fitted concentration of half-maximal effect.

SMILES | TDP1 cell noCPT | HT1080 IDH1KD tx | HT1080NT lethal | TDP1 cell CPT | KB-3-1 tox | KB-V1 cytotox
Cn1cc(CN2CCC(C(=O)NC(c3ccc(F)cc3)c3ccc4ccccc4n3)CC2)c2ccccc21 (centres undefined) | 7.3µM* | 16µM* | 23µM* | 12µM* | u | u
CSc1ccc(Cl)c(C(=O)OCC(=O)N2CCN(c3ccccc3)CC2)c1 | 7% | 1% | 3% | -7% | i | i
CCCCNC(=O)c1nc(C2CCN(S(=O)(=O)c3c(OC)cccc3OC)CC2)oc1-c1ccccc1 | 9.2µM* | -7% | -9% | 12µM* | i | u
O=C1C=C(c2cccc(O)c2)C[C@@H](c2ccc(F)cc2)C1 | u | -7% | 2% | 21µM* | i | i
NS(=O)(=O)c1ccc(NC(=O)CN2C(=O)C3C4C=CC(C4)C3C2=O)cc1 (centres undefined) | -17% | 10% | -8% | -7% | i | u
COc1cc(NC(=O)Cn2c(=O)n(Cc3ccccc3)c(=O)c3oc4ccccc4c32)cc(OC)c1 | -12% | x | x | -4% | i | i
O=C(NCCCN1CCOCC1)NC12CC3CC(CC(C3)C1)C2 | -29% | 1% | -4% | -15% | i | u
Cc1ccc(NS(=O)(=O)c2ccc3[nH]c4c(c3c2)CCCCCC4)cc1C | 16µM* | x | x | u | i | i
Cc1cccc(C)c1NC(=O)C(c1ccccc1)n1c(-c2ccccc2)nc2ccccc21 (centres undefined) | u | -17% | -22% | u | i | u
COc1ccc(CNC(=O)Cc2ccc(NC(=O)N3CCCCc4ccccc43)cc2)cc1 | 23µM* | x | x | u | u | u
CCC(=O)C1=C(c2ccc(F)cc2)N(C(=O)CC)n2c(nnc2-c2ccc(OC)cc2)S1 | 2.9µM* | x | x | 4.1µM* | i | i
COc1ccc(-c2csc(N3CCN(C(=O)c4ccco4)CC3)n2)cc1 | u | -11% | -2% | u | u | i
O=C(C1CCCN(Cc2ccc([N+](=O)[O-])cc2)C1)N1CCCCC1 (centres undefined) | -14% | 2% | -6% | -14% | i | i
CCOC(=O)[C@]12CCC=C1N(Cc1cccc3ccccc13)C(=O)[C@H](CC(=O)NCc1cccc3ccccc13)C2 | u | 0% | -5% | u | i | u
Cc1ccc(C2=NC(C(F)(F)F)(C(F)(F)F)c3c(n(-c4ccc(F)cc4)c(=O)[nH]c3=O)N2)cc1 | 23µM* | -2% | -3% | 23µM* | 10µM* | 21µM*
CC1(C)CC(NC(=O)c2ccc(Cl)c(S(=O)(=O)N(Cc3ccccc3)c3ccccc3)c2)CC(C)(C)N1 | u | -24% | -23% | u | u | i
Cc1cccc(NC(=O)CCNC(=O)c2ccc(Br)cc2)c1C | -16% | -2% | 1% | 8% | i | i
Cc1ccc(Cl)cc1N1CCN(C(=O)c2c(C)oc3ncnc(N4CCCCC4)c23)CC1 | 6.5µM* | x | x | 9.2µM* | i | i
Cc1no[n+]([O-])c1COc1ccc(/C=N/n2nnnc2N)cc1 | u | 5% | 8% | u | i | i
CC(=O)Nc1ccc(C(=O)N2CCCC2)cc1 | 8% | 15% | 17% | -3% | i | i
O=C(COc1ccc(F)cc1)Nc1nc(-c2ccccn2)cs1 | 7.3µM* | u | -20% | 7.3µM* | u | 5.8µM*
C#CCOCCOCCOCCNc1nc(N2CCN(C(=O)[C@H]([C@@H](C)CC)n3cc([C@@H](N)CC(C)C)nn3)CC2)nc(N2CCN(C(=O)[C@H](Cc3cc4ccccc4[nH]3)n3cc([C@@H](N)Cc4ccc(O)cc4)nn3)CC2)n1 | u | -6% | -21% | u | i | i
COc1cccc(NC(=O)c2cccnn2)c1 | -6% | -2% | 0% | 5% | i | i
COc1cc2sc3cc(NCCCN4CCOCC4)ccc3c(=O)c2cc1OC | u | -4% | 1% | u | i | i
CCOC(=O)c1c(C)[nH]c(C(=O)OCC(=O)N(C)CC(=O)Nc2ccccc2Cl)c1C | u | -5% | -3% | u | i | 13µM*
SMILES | TDP1 cell noCPT | HT1080 IDH1KD tx | HT1080NT lethal | TDP1 cell CPT | KB-3-1 tox | KB-V1 cytotox
Cc1cn([C@H]2C[C@H](O)[C@@H](CNC(=O)c3ccccn3)O2)c(=O)[nH]c1=O | -4% | -1% | -1% | -7% | i | i
COc1ccc(-c2cc3nc(C)c(CCC(=O)N4CCN(c5cccc(Cl)c5)CC4)c(C)n3n2)c(OC)c1 | 5.8µM* | x | x | 2.6µM* | i | i
CCCc1nnc(N2C(=O)c3oc4ccc(F)cc4c(=O)c3C2c2ccc(C(=O)OC)cc2)s1 (centres undefined) | -15% | x | x | -9% | i | u
CCCCCCCCN1C(=O)[C@H](CC(=O)NCCC(C)C)C[C@@]2(C(=O)OCC)CCC=C12 | 21µM* | u | -1% | 21µM* | i | u
Cc1cc(NC(=O)c2ccc(Br)o2)cc(-c2nc3ccccc3o2)c1O | x | x | x | x | i | u
Cc1cccc(N2CCN(C(=O)CCn3c(=O)[nH]c4ccsc4c3=O)CC2C)c1 (centres undefined) | 10µM* | -29% | -15% | u | i | i
COc1ccc(-c2nc3cnc(N4CCOCC4)nc3n(Cc3cccc(OC)c3)c2=O)cc1 | -19% | x | x | 10% | x | x
CCCCC1=CC2=C(c3ccco3)C(=O)C(C)(OC(=O)c3ccc(OC)cc3)C(=O)C2=CN1Cc1ccc2c(c1)OCO2 (centres undefined) | 13µM* | -5% | 2% | 9.2µM* | i | i
COc1cccc(C(=O)Nc2ccc3nc(N4CCOCC4)cc(C)c3c2)c1 | 21µM* | 1% | -2% | 16µM* | i | i
O=C(/C=C/c1ccco1)N1CCN(C/C=C/c2ccccc2)CC1 | u | 7% | 19% | u | i | 15µM*
O=c1oc(=S)oc2c1[C@H](c1ccc(Cl)cc1)O[C@H](C1CC1)C2 | -14% | 13% | 15% | -3% | i | u
Cc1ccccc1Nc1sc(C(=O)c2ccc(F)cc2)c(N)c1C(=O)NCCc1ccccc1 | 18µM* | x | x | u | i | u
